ClpP mod: qHTS Assay for Activators of ClpP | Potency, µM (doses to about 57.5 µM) | purified B. subtilis ClpP, FRET peptide cleavage, 20 min | 340,000 tested, 1.9% active | ATP-dependent Clp protease proteolytic subunit (Bacillus subtilis (strain 168)), P80244; active = well fitted falling curve with a large enough effect; inconclusive = small, poorly fitted or top-dose-only effect; inactive = no such curve, though single readings can be large or run the other way; also: the source files actives as falling curves though it sought activators and does not explain the sign; nearly all actives have a fitted effect of over 65% in size
Target sequence (P80244 whole entry, looked up): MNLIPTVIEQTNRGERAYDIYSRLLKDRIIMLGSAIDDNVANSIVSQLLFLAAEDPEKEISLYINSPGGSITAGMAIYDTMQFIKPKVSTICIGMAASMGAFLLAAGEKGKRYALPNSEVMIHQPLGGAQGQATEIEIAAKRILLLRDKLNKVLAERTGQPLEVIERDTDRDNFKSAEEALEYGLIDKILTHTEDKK
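FRET quenching reversal measured ClpP activation: 10 microg/mL B. subtilis ClpP at pH 8 with the FRET-FV decapeptide, read at 430 nm after 320 nm excitation. The 20-min minus 0-min signal was scaled between DMSO/no-enzyme wells and ADEP (5.8 microM final).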
DT40 TDP1 no CPT: qHTS for Inhibitors of human tyrosyl-DNA phosphodiesterase 1 (TDP1): qHTS in cells in absence of CPT; AID 686978, 2013; 420,000 tested, 15% active; Potency, µM (highest dose often 46.2 µM), usual class: inhibitors; DT40 Tdp1-/- hTDP1 cells, no CPT, ATP luminescence, 48 h; also: nearly all actives have a fitted effect of over 55% in size
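Seeded 400 DT40-hTDP1 cells/well (vehicle DMSO, no 20 nM CPT); pinned compounds; ≥48 hr at 37 °C; CellTiter-Glo luminescence as viability measure.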
IL1B secr inh: inhibitors of inflammasome signaling (IL-1 beta secretion); THP-1 LPS/ATP IL-1B secretion, AlphaLISA, 16 h; hits give low values; activity change, % at 57.5 µM; 360,000 tested, 4.7% active; in the data active = activity change below about -50%; inconclusive = mostly about -30% to -49%
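THP-1 cells pretreated 1 hr with compounds (up to 57.5 uM final), then stimulated with LPS (250 ng/mL final) plus ATP (1.25 mM final); secreted IL-1B measured by AlphaLISA after 16 hr, decreased signal indicating inhibition.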
DRD3 antagonist: D3 dopamine receptor (human) antagonism; D3R cells, DiscoveRx beta-arrestin luminescence, antagonist mode; hits give low values; max response, negative = inhibition, %; 360,000 tested, 2.5% active; AID 652054; in the data active = max response below about -50%; inconclusive = no clear call, values can overlap the other calls
Target sequence (P35462 whole entry, looked up): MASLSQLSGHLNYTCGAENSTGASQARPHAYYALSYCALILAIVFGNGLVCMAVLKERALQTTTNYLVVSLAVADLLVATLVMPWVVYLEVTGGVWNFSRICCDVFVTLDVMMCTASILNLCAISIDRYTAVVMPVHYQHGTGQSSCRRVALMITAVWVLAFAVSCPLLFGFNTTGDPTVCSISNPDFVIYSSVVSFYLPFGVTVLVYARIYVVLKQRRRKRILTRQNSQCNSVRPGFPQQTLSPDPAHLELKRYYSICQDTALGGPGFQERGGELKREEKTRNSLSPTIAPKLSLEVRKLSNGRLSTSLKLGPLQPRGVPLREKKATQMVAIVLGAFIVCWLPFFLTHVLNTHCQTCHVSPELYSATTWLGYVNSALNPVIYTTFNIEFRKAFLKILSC
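Cells expressing the human receptor were seeded at 1500 cells/well, incubated overnight at 37 degrees C in 5% CO2, then exposed to library compounds with dopamine controls for 90 minutes at 37 degrees C before luminescent detection.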
DRD3 agonist: activates the human D3 dopamine receptor; 410,000 tested, 0.58% active; D3R DiscoveRx beta-arrestin cells, luminescence, 90 min; max activation, %; AID 652048; P35462; in the data active = max activation above about 30%
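Agonist-mode cell screen: cells plated at 1500/well and incubated overnight at 37 °C, then exposed to library compounds for 90 min at 37 °C. Detection reagent was added for 30–60 min at room temperature, and luminescence was read.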
TDP1 cell CPT: growth inhibition of DT40 Tdp1-/-;hTDP1 cells with camptothecin (screen for TDP1 inhibitors); chicken DT40 Tdp1-/-;hTDP1 cells + 20 nM CPT, ATP luminescence, 48 h; Potency, µM (titrated, usually from 46.2 µM), most hits filed as inhibitors; 420,000 tested, 12% active; also: nearly all actives have a fitted effect of over 55% in size
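Chicken DT40 Tdp1-/- cells stably complemented with human TDP1 were seeded at 400 cells/well in medium containing 20 nM camptothecin, exposed to pin-transferred compounds, and grown at 37 °C for at least 48 hr. Viability was read as ATP luminescence.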
Large screens that a line does not name were inactive. Hits are enriched below; roughly 21% of the tested compounds scored in any of these assays. Unless noted, calls follow the shape of the dose curve; as a rule, active = well fitted inhibition curve with a large enough effect; inconclusive = small, poorly fitted or top-dose-only effect; inactive = flat fitted curve, though single readings scatter.

O=C1C2CCCCN2C(=O)N1CCCCN1CCN(c2ccc([N+](=O)[O-])cc2)CC1 (configuration not stated)	DT40 TDP1 no CPT 15µM, TDP1 cell CPT inconclusive
CCC1=Nc2cc(C(=O)NC3CCCC3)ccc2Sc2ccc(Cl)cc21	DT40 TDP1 no CPT 0.92µM, TDP1 cell CPT 0.92µM (no result: IL1B secr inh, DRD3 antagonist)
Cc1ccc(C(C)NC(=O)Cc2cccs2)cc1C (configuration not stated)	none
CCC(=O)N1N=C(c2c(-c3ccccc3)c3cc(Cl)ccc3[nH]c2=O)CC1c1ccco1 (configuration not stated)	DT40 TDP1 no CPT 23µM, IL1B secr inh inconclusive, TDP1 cell CPT 18µM
CCn1c(SCC(=O)Nc2ccc(Cl)cc2)nc2nc3c(cc2c1=O)CCCC3	DT40 TDP1 no CPT inconclusive, IL1B secr inh -64, TDP1 cell CPT inconclusive
CC1(C(=O)Nc2cnc3ccccc3c2)CCN1Cc1ccccc1OC(F)F (configuration not stated)	DT40 TDP1 no CPT 16µM, TDP1 cell CPT 23µM (no result: IL1B secr inh)
CC(C)CN(C(=O)COC(=O)C12CC3CC(CC(C3)C1)C2)c1c(N)n(Cc2ccccc2)c(=O)[nH]c1=O	DT40 TDP1 no CPT 10µM, TDP1 cell CPT inconclusive (no result: ClpP mod)
C/C(=N\Nc1ccc(S(=O)(=O)Nc2ccc(Cl)cc2)cc1[N+](=O)[O-])c1ccc(N2CCOCC2)cc1	DT40 TDP1 no CPT inconclusive, DRD3 antagonist inconclusive, TDP1 cell CPT inconclusive
CC(=O)NCc1c(I)c(NC(C)=O)c(I)c(C(=O)O)c1I	none (no result: ClpP mod, IL1B secr inh, DRD3 antagonist)
COc1ccc(S(=O)(=O)Nc2ccc(F)cc2)cc1N(C)S(=O)(=O)c1ccc(Cl)cc1	DT40 TDP1 no CPT inconclusive, IL1B secr inh -94, TDP1 cell CPT inconclusive
Cc1nc(Nc2nc(CSc3nc4ccccc4[nH]3)cc(=O)[nH]2)nc2ccccc12	DT40 TDP1 no CPT 6.5µM, IL1B secr inh -87, TDP1 cell CPT 4.1µM
C[C@H](NC(=O)c1ncn2c1c(=O)[nH]c1ccc(Br)cc12)c1ccccc1	DT40 TDP1 no CPT inconclusive, TDP1 cell CPT inconclusive
Cc1cc(S(=O)(=O)Nc2ccc(-c3ccc(N4CCCCC4)nn3)cc2)c(C)cc1Cl	DT40 TDP1 no CPT inconclusive, TDP1 cell CPT 13µM (no result: IL1B secr inh, DRD3 antagonist)
Cc1ccc(OCc2nc(-c3ccccn3)no2)c(Br)c1	none
CCOC(=O)c1c(C)[nH]c(C)c1S(=O)(=O)N1CCCC(C(=O)N2CCN(c3ccc(Cl)cc3)CC2)C1 (configuration not stated)	DT40 TDP1 no CPT inconclusive, TDP1 cell CPT 16µM (no result: IL1B secr inh, DRD3 antagonist)
COc1ccc(/C=N/NC(=O)CCn2nc(C)cc2C)cc1	none (no result: ClpP mod)
CCN(CCNC(=O)C1CCCN(S(=O)(=O)c2cnc[nH]2)C1)c1ccccc1 (configuration not stated)	none
CCOC(=O)c1csc(NC(=O)CN2CCCCC2)n1	none
CCc1nc2ccc(C(=O)NCCc3ccc(OC)c(OC)c3)cc2nc1CC	DT40 TDP1 no CPT 23µM, TDP1 cell CPT 16µM
Cc1cc(=O)n2[nH]c(-c3ccc(Cl)cc3)cc2n1	ClpP mod 28.2µM, DT40 TDP1 no CPT 20.6µM, TDP1 cell CPT 18.4µM
CCc1nnc(NC(=O)CSc2ncnc3scc(-c4ccc(C)cc4)c23)s1	DT40 TDP1 no CPT inconclusive, DRD3 agonist 51.4, TDP1 cell CPT inconclusive
CC1Sc2ccc(S(=O)(=O)CCC(=O)N(C)Cc3ccco3)cc2NC1=O (configuration not stated)	DT40 TDP1 no CPT inconclusive, TDP1 cell CPT inconclusive
CC1CCCC(C)N1CCCNC(=O)C1CCCN(S(=O)(=O)N2CCCCC2)C1 (configuration not stated)	none
COc1ccc(C2(c3ccc(OC)cc3)NC(=O)N(CC(=O)Nc3ccc(OC(F)F)cc3)C2=O)cc1	DT40 TDP1 no CPT 18µM, TDP1 cell CPT inconclusive
O=C(NC1(C(F)(F)F)OCCO1)c1ccc(F)cc1	none
O=C(O)C(Cc1ccc(Cl)cc1)Sc1nc2ccccc2[nH]1 (configuration not stated)	none (no result: ClpP mod)
Nc1c(S(=O)(=O)c2cccs2)c2nc3ccccc3nc2n1CC1CCCO1 (configuration not stated)	DRD3 antagonist inconclusive
CC(C)Cn1c(=O)c2ccccc2n2c(CCC(=O)O)nnc12	none
O=C(NCc1ccccc1)C(c1ccccc1)N(C(=O)c1csnn1)c1ccccc1 (configuration not stated)	DT40 TDP1 no CPT 18µM, TDP1 cell CPT inconclusive (no result: ClpP mod)
CN(C)c1ccc(NC(=O)C2CCCN(S(=O)(=O)c3ccccc3)C2)cc1 (configuration not stated)	DT40 TDP1 no CPT 23µM, TDP1 cell CPT 15µM
COc1ccc(OC(=O)N(C)C[C@H]2OCc3cn(nn3)CCCC(=O)N([C@H](C)CO)C[C@@H]2C)cc1	none
O=C(NC1CCCC1)c1cnn2c(C(F)(F)F)cc(-c3ccco3)nc12	DT40 TDP1 no CPT inconclusive
COc1ccc(OC)c(NC(=O)C2(C)CCN2C(=O)CCC2CCCC2)c1 (configuration not stated)	DT40 TDP1 no CPT inconclusive, TDP1 cell CPT 16.4µM
CCCCC1=CC2=C(c3ccco3)C(=O)C(C)(OC(=O)c3ccc(OC)cc3)C(=O)C2=CN1CCc1ccccn1 (configuration not stated)	DT40 TDP1 no CPT 9.2µM, TDP1 cell CPT 5.8µM
COc1ccc(Nc2c(-c3ccc(F)cc3)nc3nc(C)cc(C)n23)cc1	DT40 TDP1 no CPT 16µM, TDP1 cell CPT 10µM
COc1ccc(CN(CCN(C)C)c2ccccn2)cc1	DT40 TDP1 no CPT inconclusive, DRD3 antagonist inconclusive
CC(C)NS(=O)(=O)c1ccc(NC(=O)C(C)Oc2ccc(C(=O)c3ccccc3)cc2)cc1 (configuration not stated)	DT40 TDP1 no CPT 18µM, DRD3 antagonist -54, TDP1 cell CPT 23µM
O=C(CCS(=O)(=O)c1cccc2nonc12)Nc1c(F)cccc1F	DT40 TDP1 no CPT inconclusive (no result: IL1B secr inh, DRD3 antagonist)
COCc1cc(Sc2ccc(Cl)cc2)nc(-c2ccccc2)n1	DT40 TDP1 no CPT inconclusive, TDP1 cell CPT inconclusive
COc1ccc(NC(=O)CCN2CCN(c3ccc(F)cc3)CC2)cc1	DT40 TDP1 no CPT inconclusive, DRD3 antagonist -98, TDP1 cell CPT 23µM
Cn1cnc2c(F)c(Nc3ccc(Br)cc3Cl)c(C(=O)NOCCO)cc21	none (no result: ClpP mod, IL1B secr inh, DRD3 antagonist)
Cc1nc2ccc(C(=O)NCCCN3CCCC3=O)cn2c1N(C)C(=O)CCc1ccccc1	none
CCOc1cccc2sc(N(CCN(C)C)C(=O)c3cc4ccccc4cc3OC)nc12	DT40 TDP1 no CPT inconclusive, IL1B secr inh -58, DRD3 antagonist -71, TDP1 cell CPT 23µM
COc1cc(/C=N/O)cc(Cl)c1OC	none
CC(C(=O)N1c2ccccc2CC1C)N1CCN(S(=O)(=O)c2ccccc2F)CC1 (configuration not stated)	DT40 TDP1 no CPT inconclusive, TDP1 cell CPT inconclusive
CCOC(=O)Cn1nnnc1C(C(C)C)N(Cc1cc2c(C)cc(C)cc2[nH]c1=O)C1CCCC1 (configuration not stated)	DT40 TDP1 no CPT 21µM, IL1B secr inh inconclusive, TDP1 cell CPT 23µM

Source: PubChem BioAssay (National Center for Advancing Translational Sciences (NCATS))
